# The sample as a whole holds a higher share of hits than the screen did.
# mHTT CaM bind: disrupts binding of mutant huntingtin to calmodulin | P42858 | AlphaScreen His-mHTT/GST-CaM binding, luminescence | inhibition, % at 15 µM | 190,000 tested, 3.6% active;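 further: 0% = both proteins with DMSO and 100% = one protein alone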
# Pf apPOL block: Pf-apPOL DNA polymerase inhibition. Recombinant Pf-apPOL, molecular beacon fluorescence, 1.5 h. inhibition, % at 10 µM. 210,000 tested, 0.25% active
# Starred values were filed as active, the others as inactive; · = no result given. No stated cut-off is given here; in the data, active means inhibition above about 50%; inactive means the rest.
SMILES,mHTT CaM bind,Pf apPOL block
CC1=CC(C)(C)Nc2cc(CN(C)C)c(O)cc21,98*,-2
Clc1nc(NCCN2CCOCC2)nc(NCc2ccccc2)n1,-6,-1
CC(C)(C)[C@H]1CCC(=O)N([C@H](COc2ccccc2)Cc2ccccc2)CC1,64*,9
CC(=O)Nc1ccc(S(=O)(=O)Nc2ccc(C)cc2Br)cc1,-2,-7
Cc1ccc2ncn(C3CCN(C(=O)COc4ccccc4)CC3)c2c1,-6,-5
Cc1ccc(-n2nc(C)c3c(NCCN(C)C)nc(C4CC4)nc32)cc1,23,2
O=C(NCCCn1ccnc1)c1cc(-c2ccc(Cl)s2)nc2ccccc12,50*,3
Cc1cccc(CN2CCCn3nc(C(=O)NCc4ccc(N(C)C)cc4)cc3C2=O)c1,55*,0
Cc1ccc(SC[C@H](CC(C)C)N2CCN(CCc3ccccc3)CCC2=O)cc1,80*,-6
CCCN1C(=O)Cc2cc(C(=O)N3CCN(c4ccccc4)CC3)ccc21,51*,1
COC(=O)[C@H]1CC=C[C@H]2CCN(Cc3ccc(Cl)c(Cl)c3)C(=O)[C@@H]12,68*,-6
Nc1ccc(N)c2c1C(=O)c1c(N)ccc(N)c1C2=O,92*,-2
COCn1c(COc2cc(C)ccc2C(C)C)nc2ccccc21,-23,-4
O=C(c1ccccc1)N1CCCC2(CC(c3cccc(Cl)c3)=CO2)C1 (configuration not stated),96*,-5
O=[N+]([O-])c1cccc(C2C=C(c3ccc(Br)cc3)Nc3nnnn32)c1 (configuration not stated),12,-4
COc1ccc(/C=C2/N=C(c3ccc([N+](=O)[O-])cc3)OC2=O)cc1OC,-2,3
COc1ccc2cccc(NC(=O)c3c[nH]c4ccccc34)c2n1,58*,-1
Cc1nc2c(C(=O)NC3CCCCC3)cnn2c(C)c1Cc1ccc(Cl)cc1,-6,-2
CCCNC(=O)c1ccc(CN2C(=O)COc3ccccc32)o1,-2,-4
Oc1ccc(C=Nc2c(-c3ccco3)nc3ccc(Cl)cn23)cc1,52*,0
Cc1ccc(-c2nnc(N3CCC(C(=O)Nc4ccccc4)CC3)o2)cc1,-4,0
O=C(CCN1C(=O)c2cccnc2C1=O)N1CCN(c2ccc([N+](=O)[O-])cc2)CC1,7,-20
CCN(C)C(=O)c1ccccc1N1CCC(NC(=O)c2ccc(C)cc2)CC1,15,-81
Cc1cccc(NC(c2ccc(F)cc2)c2ccc3cccnc3c2O)n1 (configuration not stated),100*,4
O=S(=O)(c1ccc(-c2csc(=Nc3ccccc3)n2CCCO)cc1)N1CCOCC1,43,-9
SMILES,mHTT CaM bind,Pf apPOL block
CC(C)(C)c1[nH]nc2c1C(c1ccc(Cl)c([N+](=O)[O-])c1)C(C#N)=C(N)O2 (configuration not stated),20,-2
Cc1ccc(-n2cc(C3CCN(C(=O)c4ccc(F)cc4)CC3)cn2)cc1,-6,-5
CC1(C(=O)O)COC(c2ccc([N+](=O)[O-])cc2)OC1 (configuration not stated),-3,-3
CCc1ccc(C2=CC(c3ccccc3Cl)n3ncnc3N2)cc1 (configuration not stated),8,-6
CCC(C)NC(=O)c1csc(-c2ccncc2)n1 (configuration not stated),-5,0
COc1ccccc1CNC(=O)c1ccc2c(c1)N(C)C(=O)C1CCCCN21 (configuration not stated),22,-4
COc1ccc(C(Nc2ccccn2)c2ccc3ccc(C)nc3c2O)cc1C (configuration not stated),81*,-6
COc1ccc(-c2ccccc2)cc1NCc1cccs1,55*,1
CN1CCCc2cc(CCNS(=O)(=O)c3cccs3)ccc21,51*,-5
COc1cc(O)c(CN2CCCC2)c2oc(-c3ccccc3)cc(=O)c12,3,0
CCCCNC(=O)CCC1N=C2c3ccccc3N=C(SCc3ccc([N+](=O)[O-])cc3)N2C1=O (configuration not stated),3,-2
Cc1ccccc1CNC(=O)C1(C)CCCN(S(=O)(=O)c2ccc(F)cc2F)C1 (configuration not stated),-9,-7
O=S(=O)(NCC#CCN1CCc2ccccc2C1)c1cccs1,-6,0
O=[N+]([O-])c1ccccc1C1Oc2ccccc2C2CC(c3cccs3)=NN21 (configuration not stated),20,-7
O=C1N(c2ccccc2)C(c2ccccc2)N2CCCN12 (configuration not stated),0,1
Cc1ccc(OCC(=O)Nc2nnc(C3CC(=O)N(c4ccc(F)cc4)C3)o2)cc1 (configuration not stated),8,1
O=C(Nc1ccc(-c2nc3ccccc3s2)c(O)c1)c1ccc(F)cc1,-4,0
Cn1cc2c3c(cccc31)CN(C(=O)c1ccccc1F)CC2,30,-2
CN(C)CCN(C(=O)CN1C(=O)c2ccccc2C1=O)c1nc2ccc(Cl)cc2s1,84*,-5
O=C(Nc1ccc(-c2ccc(=O)[nH]n2)cc1)c1ccc(-n2cccn2)nn1,-14,2
CCCCN(CCCC)S(=O)(=O)c1ccc(C(=O)Nc2nc(-c3ccccn3)cs2)cc1,41,-5
CCOC(=O)c1sc(=NN=C(C)C)n(C)c1C,·,-5
O=C1N=C(N2CCOCC2)S/C1=C\C1=Cc2ccccc2OC1,45,·
CCN1c2cc(C)ccc2-n2cccc2C12CCN(C(=O)c1ccc(OC)cc1)CC2,94*,-3
CN(C)c1ccc(/C=C/CN2CCN(Cc3ccccc3)CC2)cc1,56*,1
SMILES,mHTT CaM bind,Pf apPOL block
c1cnn(-c2cc(N3CCSCC3)ncn2)c1,6,-3
COc1nccnc1NS(=O)(=O)c1ccc(NC(=O)COc2cc(C)c(Cl)c(C)c2)cc1,50*,9
Cc1ccccc1-n1c(O)c(C2=c3cc(Br)ccc3=NC2=O)sc1=O,63*,7
Cc1cccc(Nc2ccc(NCCNC(=O)c3ccccc3C(F)(F)F)nn2)n1,1,-8
CN(C)CC1CN(C(=O)c2n[nH]c3c2CCCC3)CC12CCOCC2 (configuration not stated),1,-5
CC(=O)NCC(=O)N(c1ccccc1)C1(C(=O)NC2CCCC2)CCCCC1,9,-5
Cc1ccc(Sc2nccnc2N2CCCC(C(=O)NCc3ccccn3)C2)cc1 (configuration not stated),4,-3
O=C(c1ccc(=O)[nH]n1)N1CCN(c2ccc(-c3ccccn3)nn2)CC1,100*,-2
CC(=O)Nc1ccc2nc(-c3ccc(-c4nc5ccc(NC(C)=O)cc5[nH]4)cc3)[nH]c2c1,·,35
CCC1CCCCN1C/C=C/c1ccccc1[N+](=O)[O-] (configuration not stated),-8,0
Cc1c(N=Cc2cc([N+](=O)[O-])cc(Br)c2O)c(=O)n(-c2ccccc2)n1C,1,-6
O=C(NCc1cccc(Cl)c1)c1cnc2n(c1=O)CCS2,0,-3
CCN(C)c1ccc(/C=C2/C(=O)N(c3cccc(Cl)c3)N=C2C)cc1,68*,-11
O=C(/C=C/c1ccc(-c2ccccc2)o1)c1ccco1,48,-1
Cc1nc2ccc(Cl)cc2c2c(N)c3ccccc3n12,56*,-12
Cc1ccc(N2CCN(CC(=O)N3CCN(c4ccccc4O)CC3)C2=O)cc1,2,-6
CSc1ccccc1C(=O)N1CCC(Cn2nc(C)cc2C)CC1,-10,-9
CC(=O)N(C1=C(N2CCCCC2)C(=O)c2ccccc2C1=O)c1cccc(Cl)c1,76*,3
O=C(c1ccc2cc[nH]c2c1)N1CCc2nc3cc(-c4ccccc4Cl)[nH]n3c(=O)c2C1,2,-3

# High-throughput results from PubChem.
